Calls of active or inactive are those of the source.
Assays:
[1] = E. coli DRC41 culture turbidity changes, primary screen, E. coli filamentation inducer project, strain DRC41, OD650, 48 h (AID 1152);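 further: E. coli MC1000 strain DRC41 lacking acrAB efflux pump and sulA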; details: E. coli DRC41 (acrAB sulA), higher = more signal, called active from +8 up or from −8 down
[2] = small-molecule binders of probe aLefty1, primary screen, biochemical, small-molecule microarray, 635/667 nm fluorescence (AID 1153); details: higher = more signal;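 further: score merges spot fluorescence with signal-to-noise ratio from the scanned slide images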
[3] = PSAC antagonists in infected red cells, primary screen, cell-based, P. falciparum Indochina, OD700, 1 h (AID 1154); details: P. falciparum Indochina infected RBC osmotic lysis, higher = more signal, called active from +8 up or from −8 down
[4] = PSAC antagonists in infected red cells, primary screen, cell-based, P. falciparum Indochina, OD700, 2 h (AID 1155);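 further: lysis reports solute entry through the parasite surface anion channel PSAC; channel blockers reduce lysis of infected cells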; details: P. falciparum Indochina infected erythrocytes, osmotic lysis OD700; higher = more signal, called active from +8 up or from −8 down
[5] = osmotic lysis modulators in infected erythrocytes, primary screen, PSAC antagonist project, cell-based, P. falciparum Indochina, OD700, 3 h (AID 1156); details: higher = more signal, called active from +8 up or from −8 down
[6] = PSAC antagonists in infected red cells, primary screen, cell-based, P. falciparum Indochina, OD700, 18 h (AID 1157); details: P. falciparum Indochina infected erythrocytes, osmotic lysis OD700, 18 h; higher = more signal, called active from +8 up or from −8 down
[7] = modulators of S6 phosphorylation in cells, primary screen, cell-based, A549, cytoblot, luminescence, serum-stimulated (AID 1158); details: A549 phospho-S6 cytoblot, 5 h, higher = more signal;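 further: serum-stimulated A549 lung adenocarcinoma cells; signal is phosphorylated S6 detected by cytoblot immunostaining with HRP secondary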
[8] = target: NADPH oxidase 2 (Homo sapiens) (UniProt P04839); assay: NOX2-dependent H2O2 signal modulators, primary screen, NOX inhibitor project, cell-based, HEK293-NOX2, PMA-stimulated, Amplex Red fluorescence (AID 1159); details: 45 min, higher = more signal, called active from +8 up or from −8 down; further: test concentration not given here
[9] = target: NADPH oxidase 4 (Homo sapiens) (UniProt Q9NPH5); assay: NOX4-dependent H2O2 signal modulators, primary screen, NOX inhibitor project, cell-based, HEK293-NOX4, tetracycline-induced, Amplex Red fluorescence (AID 1160); details: 45 min, higher = more signal, called active from +8 up or from −8 down
[10] = target: NADPH oxidase 5 (Homo sapiens) (UniProt Q96PH1); assay: NOX5-dependent H2O2 signal modulators, primary screen, NOX inhibitor project, cell-based, HEK293-NOX5, Amplex Red fluorescence (AID 1161); details: HEK293-NOX5, ionomycin, 45 min, higher = more signal
[11] = A549 cell viability effects, profiling panel, calcein-AM fluorescence, 48 h, basal (AID 1162); details: higher = more signal; further: test concentration not given here
[12] = adipocyte viability effects, profiling panel, cell-based, 3T3-L1 adipocytes, calcein-AM fluorescence, 48 h, basal (AID 1163); details: 3T3-L1 adipocytes viability, higher = more signal; further: test concentration not given here
[13] = HepG2 cell viability effects, profiling panel, calcein-AM fluorescence, 48 h, basal (AID 1164); details: higher = more signal; further: test concentration not given here
[14] = MM1S cell viability effects, profiling panel, calcein-AM fluorescence, 48 h, basal (AID 1165); details: higher = more signal;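 further: viability of MM1S multiple myeloma cells under basal unstimulated conditions; test concentration not given here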
[15] = basal RPMI8226 viability, no added stimulus, profiling panel, cell-based, calcein-AM fluorescence, 48 h, PK04 Diversity Set (AID 1166); details: RPMI8226 myeloma viability, higher = more signal;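 further: cells grown under basal conditions without added stimulus; test concentration not given here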
[16] = basal HepG2 mitochondrial membrane potential changes, profiling panel, cell-based, JC-1 fluorescence, 24 h, 100 nL compound (AID 1167); details: higher = more signal; further: test concentration not given here
[17] = basal 3T3-L1 adipocyte mitochondrial potential changes, profiling panel, cell-based, JC-1 fluorescence, 3T3-L1 adipocytes, 24 h, 100 nL compound (AID 1168); details: JC-1 mitochondrial fluorescence, higher = more signal, called active from +8 up or from −8 down; further: test concentration not given here
[18] = basal RPMI8226 mitochondrial membrane potential changes, profiling panel, cell-based, JC-1 fluorescence, 24 h, 100 nL compound (AID 1169); details: RPMI8226 myeloma, JC-1 mitochondrial potential fluorescence, higher = more signal; further: test concentration not given here
[19] = basal MM1S mitochondrial membrane potential changes, profiling panel, cell-based, JC-1 fluorescence, 24 h, 100 nL compound (AID 1170); details: higher = more signal; further: test concentration not given here
[20] = A549 lung cancer cell viability effects, profiling panel, resazurin fluorescence, 24 h, PK04 Diversity Set (AID 1171); details: higher = more signal, called active from +8 up or from −8 down; further: test concentration not given here

NADPH oxidase 5 (Homo sapiens), sequence (Q96PH1 whole entry, looked up): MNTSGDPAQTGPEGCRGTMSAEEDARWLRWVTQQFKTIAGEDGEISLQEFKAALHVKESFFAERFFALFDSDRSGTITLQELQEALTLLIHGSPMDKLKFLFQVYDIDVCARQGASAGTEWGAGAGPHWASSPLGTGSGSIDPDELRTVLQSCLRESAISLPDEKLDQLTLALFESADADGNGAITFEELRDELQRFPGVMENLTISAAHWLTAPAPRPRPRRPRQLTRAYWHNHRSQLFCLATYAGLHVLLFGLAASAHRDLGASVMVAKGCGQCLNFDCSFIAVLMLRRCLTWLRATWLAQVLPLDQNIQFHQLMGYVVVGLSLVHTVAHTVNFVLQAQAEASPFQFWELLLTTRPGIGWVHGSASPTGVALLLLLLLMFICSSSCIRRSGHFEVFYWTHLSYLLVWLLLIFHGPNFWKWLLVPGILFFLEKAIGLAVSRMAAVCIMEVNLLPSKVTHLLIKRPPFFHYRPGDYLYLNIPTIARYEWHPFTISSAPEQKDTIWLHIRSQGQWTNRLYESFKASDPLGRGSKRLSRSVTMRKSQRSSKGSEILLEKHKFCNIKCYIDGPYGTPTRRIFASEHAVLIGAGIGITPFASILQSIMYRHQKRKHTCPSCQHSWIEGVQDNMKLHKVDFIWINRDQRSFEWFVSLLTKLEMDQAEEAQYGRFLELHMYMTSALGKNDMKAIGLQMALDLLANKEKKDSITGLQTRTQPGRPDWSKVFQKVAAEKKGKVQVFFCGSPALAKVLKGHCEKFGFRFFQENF
NADPH oxidase 4 (Homo sapiens), sequence (Q9NPH5 whole entry, looked up): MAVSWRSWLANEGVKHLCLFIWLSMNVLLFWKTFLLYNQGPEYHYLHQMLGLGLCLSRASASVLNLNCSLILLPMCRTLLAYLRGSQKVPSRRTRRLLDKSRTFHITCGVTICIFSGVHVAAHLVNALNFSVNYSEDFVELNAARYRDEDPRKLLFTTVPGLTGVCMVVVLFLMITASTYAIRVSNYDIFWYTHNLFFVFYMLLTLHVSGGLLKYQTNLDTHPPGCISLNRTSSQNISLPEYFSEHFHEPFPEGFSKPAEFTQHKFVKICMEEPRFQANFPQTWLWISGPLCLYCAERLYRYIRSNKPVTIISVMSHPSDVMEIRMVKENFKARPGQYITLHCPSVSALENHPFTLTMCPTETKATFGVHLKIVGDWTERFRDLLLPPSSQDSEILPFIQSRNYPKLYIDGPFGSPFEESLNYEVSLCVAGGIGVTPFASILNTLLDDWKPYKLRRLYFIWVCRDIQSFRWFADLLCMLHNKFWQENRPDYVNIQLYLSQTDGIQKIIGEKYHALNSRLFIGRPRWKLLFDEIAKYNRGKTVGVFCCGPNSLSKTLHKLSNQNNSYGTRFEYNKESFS
NADPH oxidase 2 (Homo sapiens), sequence (P04839 whole entry, looked up): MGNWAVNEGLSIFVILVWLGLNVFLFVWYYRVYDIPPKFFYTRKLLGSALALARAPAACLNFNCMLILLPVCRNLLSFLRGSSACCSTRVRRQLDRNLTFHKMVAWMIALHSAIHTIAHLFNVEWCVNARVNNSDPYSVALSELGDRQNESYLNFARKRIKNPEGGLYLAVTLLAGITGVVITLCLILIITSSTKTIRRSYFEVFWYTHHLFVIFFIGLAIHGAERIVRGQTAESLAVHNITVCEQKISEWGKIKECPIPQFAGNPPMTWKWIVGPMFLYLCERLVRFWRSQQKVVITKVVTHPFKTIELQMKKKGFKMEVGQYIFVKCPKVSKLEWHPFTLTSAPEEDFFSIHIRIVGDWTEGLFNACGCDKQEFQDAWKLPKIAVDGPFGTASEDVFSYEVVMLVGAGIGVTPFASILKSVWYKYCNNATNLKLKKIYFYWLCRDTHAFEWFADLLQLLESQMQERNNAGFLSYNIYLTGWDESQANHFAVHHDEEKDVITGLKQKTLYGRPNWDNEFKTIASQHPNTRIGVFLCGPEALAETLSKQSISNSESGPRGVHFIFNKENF

Row | Structure (SMILES) | z-score [1] | composite z-score [2] | z-score [3] | z-score [4] | z-score [5] | z-score [6] | z-score [7] | z-score [8] | z-score [9] | z-score [10] | z-score [11] | z-score [12] | z-score [13] | z-score [14] | z-score [15] | z-score [16] | z-score [17] | z-score [18] | z-score [19] | z-score [20]
1 | CC(C)NC(=O)[C@@H]1c2ccccc2C(=O)N(CC23CC4CC(CC(C4)C2)C3)[C@H]1c1ccc(CO)cc1 | 1.47 (inactive) | 0.433 | 1.63 (inactive) | -0.315 (inactive) | -0.143 (inactive) | -0.853 (inactive) | 1.31 | 0.357 (inactive) | 0.318 (inactive) | -1.82 | 1.39 | 0.885 | 1.29 | -0.0705 | 0.301 | 1.83 | -0.459 (inactive) | 0.433 | -0.624 | 1.18 (inactive)
2 | C=CC[C@@H]1C=C[C@H](ON=Cc2ccc(C(=O)N3[C@H](c4ccc(C)cc4)[C@@H](C)CC[C@H]3C(=O)OC)cc2)[C@@H](CO)O1 | 0.69 (inactive) | -0.0945 | 2.78 (inactive) | 0.852 (inactive) | -0.273 (inactive) | 0.637 (inactive) | -1.15 | -0.428 (inactive) | 0.569 (inactive) | -0.0942 | 0.319 | -0.361 | -0.431 | -0.581 | -1.4 | -1.67 | -0.0052 (inactive) | 0.634 | -0.434 | -0.299 (inactive)
3 | C=C(/C(=C/C[C@@H](OC(=O)c1ccncc1)c1ccc(OCCO)cc1)c1cnc2ccccc2c1)C(C)C | 1.13 (inactive) | -0.0199 | 12.8 (active) | 4.25 (inactive) | -1.77 (inactive) | -0.0139 (inactive) | 0.13 | -2.73 (inactive) | -0.648 (inactive) | -3.24 | 0.476 | 0.443 | -0.477 | -1.78 | 0.448 | 2.2 | -0.883 (inactive) | -0.736 | -0.48 | -0.464 (inactive)
4 | CC(=O)OC[C@H]1O[C@H](C#CCCCc2ccccc2)C=C[C@@H]1OC(C)=O | -0.802 (inactive) | -0.0536 | 3.35 (inactive) | 0.23 (inactive) | -0.213 (inactive) | 0.148 (inactive) | -0.0744 | -1.19 (inactive) | 0.903 (inactive) | 0.839 | -0.442 | -0.0563 | -2.26 | -3.51 | -3.61 | -1.12 | 0.288 (inactive) | -0.861 | -2.26 | 0.899 (inactive)
5 | O=C1[C@H]2[C@H]3[C@H](O)[C@H](O)CC(=NOC[C@@H](O)COCc4ccco4)[C@H]3CC[C@H]2C(=O)N1Cc1ccc2c(c1)OCO2 | 0.198 (inactive) | -0.147 | 8.99 (active) | 1.02 (inactive) | 0.107 (inactive) | 0.229 (inactive) | -0.552 | -0.377 (inactive) | 0.718 (inactive) | 0.00627 | -0.259 | -0.672 | -1.05 | -0.642 | -0.334 | -0.41 | -0.339 (inactive) | -0.149 | -0.635 | -0.138 (inactive)
6 | CO[C@H]1COC(=O)[C@H](C)COC(=O)CC=C[C@@H](C)[C@H](OC)COC(=O)CC=C[C@@H]1C | 0.738 (inactive) | -0.196 | -0.654 (inactive) | -0.285 (inactive) | -0.654 (inactive) | -0.188 (inactive) | 0.648 | -0.347 (inactive) | 0.0281 (inactive) | 0.625 | 0.593 | -0.101 | 0.968 | 0.191 | -0.0736 | 0.69 | 0.0241 (inactive) | 0.405 | 0.601 | 0.239 (inactive)
7 | CCCNC(=O)OC[C@H]1O[C@H](CCON=C2[C@H]3CCn4c(=O)n(-c5ccccc5)c(=O)n4[C@H]3[C@H](O)[C@@H]3O[C@H]23)C=C[C@@H]1Oc1ccc(OC)cc1 | 0.653 (inactive) | 0.198 | 1.69 (inactive) | -0.0218 (inactive) | 0.378 (inactive) | 0.268 (inactive) | -0.254 | -1.58 (inactive) | -0.373 (inactive) | -0.987 | -0.343 | -0.414 | -0.555 | -1.83 | -1.44 | -0.25 | -0.567 (inactive) | -0.7 | -0.75 | -1.2 (inactive)
8 | COC(=O)[C@@H]1CC[C@H](C)[C@@H](c2ccc(C)cc2)N1C(=O)c1ccc(C=NOC[C@@H](O)COCc2ccco2)cc1 | 1.06 (inactive) | -0.255 | 5.79 (inactive) | 0.944 (inactive) | -0.0224 (inactive) | 1.05 (inactive) | -1.05 | -0.0479 (inactive) | -0.0106 (inactive) | 0.254 | -0.181 | 0.346 | -0.807 | -1.32 | -1.46 | -2.38 | -0.747 (inactive) | 0.304 | -0.352 | -0.45 (inactive)
9 | CCCCCN1CC=CC23O[C@@H]4C=CCOC(=O)[C@@H]4[C@H]2C(=O)N(CCCCCCO)[C@@H]3C1=O (stereo not given in full) | 0.191 (inactive) | -0.103 | 2.04 (inactive) | -0.0969 (inactive) | 0.748 (inactive) | 0.187 (inactive) | 0.0374 | 1.24 (inactive) | -0.482 (inactive) | 1.73 | -0.262 | -0.0159 | 0.63 | 1.04 | -0.534 | -0.429 | -0.574 (inactive) | -0.343 | -0.414 | 0.444 (inactive)
